# Data as given in PubChem BioAssay AID602373 (National Center for Advancing Translational Sciences (NCATS), 2012).
# Several values for one entry are separate records, joined by “and”; a condition that tells them apart may be missing. Identical values can stand only once. Records with an inconclusive call do not appear. Where a call stands in place of a potency, no number is given. Activity calls are given as the source filed them. Calls follow the shape of the dose curve; as a rule, active = well fitted inhibition curve with a large enough effect; inconclusive = small, poorly fitted or top-dose-only effect; inactive = no such curve, though single readings can be large or run the other way.
# Assay: qHTS Assay for Inhibitors of Bacillus subtilis Sfp phosphopantetheinyl transferase (PPTase): Hepg2 Assay
# Settings: HepG2 cytotoxicity counter-screen; series mostly up to 46.1 µM
# From the text: The covalent attachment of a phosphopantetheinyl (4'-PP) arm to a variety of synthases and other proteins is a key posttranslational protein modification. The 4'-PP is installed on the proteins post-translationally from coenzyme A (CoA) on a conserved serine residue by action of phosphopantetheinyl transferase (PPTase) enzymes. Phosphopantetheinylation is essential for synthase activity, and removal of the PPTase gene precludes natural product synthesis in microorganisms, or in the case of fatty acid biosynthesis, renders the organism unviable. PPTase enzymes belong to a distinct structural superfamily. Within bacteria, these enzymes are grouped into two classes based upon primary structure, the AcpS-Type and Sfp-Type PPTases.
# Sfp-type PPTases, corresponding to an activator of surfactin production in Bacillus subtilis, are responsible for modifying type I polyketide and nonribosomal peptide synthases of prokaryotes. Sfp-type PPTases are responsible for the activation of a variety of pathogen-associated virulence factors. Among these compounds are toxins such as mycolactone from Mycobacterium ulcerans, siderophores such as vibriobactin from Vibrio cholerae or mycobactin from Mycobacterium tuberculosis, as well as the mycolic acids which form the waxy cell wall of Mycobacteria. The biosyntheses of these natural products are considered attractive targets for drug design.
# In search of small molecule Sfp-PPTase inhibitors, a fluorescence quenching assay was developed for detection of Bacillus subtilis Sfp-PPTase enzymatic activity in a miniaturized high-throughput format. The consensus ybbr acceptor peptide […] was N-terminally labeled with Black Hole Quencher-2 (BHQ-2) and used in combination with rhodamine-labeled coenzyme A as a co-substrate.
# Phosphopantetheinyl transfer is a process essential to cellular viability and maintenance in all forms of life. Cell-permeable and stable compounds acting as PPTase inhibitors are anticipated to be growth inhibitory agents. This assay sought to assess the toxicity of test compounds in the HepG2 hepatocarcinoma cells; a human cell line whose use additionally determines the toxicity of test article metabolites.
# NIH Chemical Genomics Center [NCGC]
# NIH Molecular Libraries Probe Centers Network [MLPCN]
# Assay Submitter (PI): Michale Burkart, University of California, San Diego
# Test compounds' toxicity was assessed by measuring cellular ATP content using a luciferase-coupled ATP quantitation assay (CellTiter-Glo; Promega, Madison, WI). In this assay, luminescent signal is proportional to amount of ATP, and thus to the number of metabolically competent cells. Briefly, Hepg2 cell suspension (5 uL, 4 x 10^5 cells/mL) was dispensed into 1,536-well tissue-culture treated white/solid bottom assay plates (Greiner Bio-One North America, Monroe, NC) using a Flying Reagent Dispenser (Aurora Discovery, Carlsbad, CA). Cells were incubated at 37 deg C for 6 hr to allow for cell attachment, followed by addition of compounds via pin tool (Kalypsys, San Diego, CA). After compound addition, plates were incubated for 48 hr at 37 deg C. At the end of the incubation period, CellTiter-Glo reagent (5 uL) was added, plates were incubated at room temperature in the dark for 30 min, and the luminescence intensity of each well was determined using a ViewLux plate reader (PerkinElmer, Shelton, CT). The positive control was 92 uM and 41 uM of tetra-N-Octylammonium bromide, and the negative control was DMSO.
row,Structure (SMILES),Potency
1,Cc1cc(C)nc(NC(=S)N2CCN(c3nccs3)CC2)c1,inactive
2,Cc1cc(C)nc(NC(=S)N2CCN(c3ccc(Cl)nn3)CC2)c1,inactive
3,Cc1ccc(N2CCN(C(=S)Nc3cc(C)ccn3)CC2)cc1,inactive
4,Cc1cc(C)nc(NC(=S)N2CCN(c3ncnc4sccc34)CC2)c1,15.8 µM (active)
5,Cc1ccnc(N(C)C(=S)N2CCN(c3cccc(C(F)(F)F)c3)CC2)c1,inactive
6,Cc1cc(C)nc(NC(=S)N2CCN(c3ccc4cn(C)nc4c3)CC2)c1,inactive
7,CC(=O)N1CCN(C(=S)Nc2cc(C)ccn2)CC1,inactive
8,FC(F)(F)c1cccc(N2CCN(C(=S)Nc3ncnc4ccccc34)CC2)c1,inactive
9,Cc1cc(C)nc(NC(=S)N2CCN(c3ccc(Cl)cc3F)CC2)c1,inactive
10,Cc1cc(C)nc(NC(=S)N2CCN(c3cnc4nccn4c3)CC2)c1,inactive
11,Cc1cc(C)nc(NC(=S)N2CCN(c3nncs3)CC2)c1,inactive
12,Cc1cc(C)nc(NC(=S)N2CCN(c3ccncc3)CC2)c1,inactive
13,Cc1cc(C)nc(NC(=S)N2CCN(c3ccc(NS(C)(=O)=O)nn3)CC2)c1,inactive
14,COc1cccc(NC(=S)N2CCN(c3ccc(C(F)(F)F)cc3[N+](=O)[O-])CC2)n1,inactive
15,FC(F)(F)c1cccc(N2CCN(C(=S)Nc3cc(C(F)(F)F)ccn3)CC2)c1,19.9 µM (active)
16,Cc1cc(C)nc(NC(=S)N2CCN(c3ccc4occc4c3)CC2)c1,inactive
17,Cc1cc(C)nc(NC(=S)N2CCN(S(=O)(=O)c3cccc(C(F)(F)F)c3)CC2)c1,inactive
18,COc1cccc(NC(=S)N2CCN(c3cccc(C(F)(F)F)c3)CC2)n1,28.1 µM (active)
19,FC(F)(F)c1cccc(N2CCN(C(=S)Nc3cnccn3)CC2)c1,inactive
20,Cc1cc(C)nc(NC(=S)N2CCN(c3nsc4ccccc34)CC2)c1,inactive

row,Structure (SMILES),Potency
1,Cc1ccnc(NC(=S)N2CCN(c3cccc(C(F)(F)F)c3)C[C@@H]2C)c1,inactive
2,Cc1cc(C)nc(NC(=S)N2CCN(c3ccc(Cl)c(Cl)c3Cl)CC2)c1,inactive
3,COc1cccc(NC(=S)N2CCN(c3ccc(Cl)c(Cl)c3)CC2)n1,inactive
4,CC(=O)c1ccc(N2CCN(C(=S)Nc3cc(C)ccn3)CC2)cc1,inactive
5,Cc1ccnc(NC(=S)NC2CN(c3cccc(C(F)(F)F)c3)C2)c1,25 µM (active)
6,Cc1ccnc(NC(=S)N2CCN(c3cccc(C(F)(F)F)c3)CC2)c1,28.1 µM (active) and 9.96 µM (active) and 25 µM (active)
7,Cc1cc(C)nc(NC(=S)N2CCN(c3ccc(N4CCCC4)nn3)CC2)c1,inactive
8,Cc1cc(C)nc(NC(=S)N2CCN(c3ccc4nonc4c3)CC2)c1,inactive
9,Cc1cc(C)nc(NC(=S)N2CCN(c3nccc4ccccc34)CC2)c1,inactive
10,Cc1ccnc(NC(=S)N2CCNCC2)c1,inactive
11,Cc1cc(C)nc(NC(=S)N2CCN(c3ncccc3Cl)CC2)c1,inactive
12,Cc1cc(C)nc(Nc2nnc(N3CCN(c4cccc(C(F)(F)F)c4)CC3)s2)c1,inactive
13,Cc1ccnc(NC(=S)N2CCN(c3ccc(N)cc3)CC2)c1,inactive
14,Cc1cc(C)nc(NC(=S)N2CCN(Cc3c(F)cccc3Cl)CC2)c1,inactive
15,Cc1cc(C)nc(NC(=S)N2CCN(Cc3cccc4ccccc34)CC2)c1,inactive
16,Cc1ccnc(NC(=O)N2CCN(c3cccc(C(F)(F)F)c3)CC2)c1,6.28 µM (active)
17,S=C(Nc1cc(Cl)ccn1)N1CCN(c2cc(Cl)cc(Cl)c2)CC1,9.96 µM (active)
18,FC(F)(F)c1cccc(N2CCN(C(=S)Nc3cc4ccccc4cn3)CC2)c1,inactive
19,Cc1cc(C)nc(NC(=S)N2CCN(c3ccc4c(c3)OCO4)CC2)c1,inactive
20,Cc1cc(C)nc(NC(=S)N2CCN(c3nc4ccccc4s3)CC2)c1,inactive
